An excerpt weighted towards active compounds, which were near 1.7% of everything screened.
Smad3 FoxH1 inh: Smad3 (human) transcription factor binding inhibition; AID 630; P84022; TR-FRET Smad3/Dy647-FoxH1 peptide binding, europium anti-His; 0.29% of 88,000 active; inhibition, % at 25 µM;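 active means compounds that reduce the energy-transfer binding signal between the protein and its labelled peptide by more than half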;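 further: 0% = Smad3 plus labelled peptide maximal FRET and 100% = peptide-only background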
Target sequence (P84022 whole entry, looked up): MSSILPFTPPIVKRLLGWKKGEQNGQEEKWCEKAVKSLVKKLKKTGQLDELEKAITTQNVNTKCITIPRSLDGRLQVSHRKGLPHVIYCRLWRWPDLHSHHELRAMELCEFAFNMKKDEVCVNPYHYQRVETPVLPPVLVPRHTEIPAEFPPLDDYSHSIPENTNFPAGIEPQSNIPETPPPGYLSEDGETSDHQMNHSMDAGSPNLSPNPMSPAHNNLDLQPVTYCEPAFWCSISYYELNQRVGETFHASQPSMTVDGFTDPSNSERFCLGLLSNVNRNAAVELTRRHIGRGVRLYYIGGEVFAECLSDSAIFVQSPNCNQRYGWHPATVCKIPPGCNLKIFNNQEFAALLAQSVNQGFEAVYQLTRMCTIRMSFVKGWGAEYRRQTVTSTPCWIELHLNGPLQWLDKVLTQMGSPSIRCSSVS
Measles CPE: protection of cells from measles virus. protection (pct of control), % at 4 µM. Measles virus-infected cells, CPE protection, absorbance. AID 841. 1.5% of 140,000 active; in the data active means protection mostly above about 24%, no sharp cut-off; inactive means mostly below about 26%
MT1-MMP txn act: MT1-MMP promoter transcription activation | HT1080 MT1-MMP promoter luciferase reporter, luminescence, overnight; active compounds read high | activation factor at 10 µM | 0.16% of 86,000 active | AID 750;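 active means activation factor of at least 2 for MT1-MMP transcription at 10 µM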
Active calls of the source: *.

How did CCOc1ccc(NC(=O)CN(c2ccc(OC)cc2)S(C)(=O)=O)cc1 do in these assays?
Smad3 FoxH1 inh: 11; Measles CPE: 12; MT1-MMP txn act: 1.6

Results for Cc1ccc(S(=O)(=O)N2CC(O)CC2C(=O)OCC(=O)c2ccccc2Cl)cc1C (stereo not given) ?
Measles CPE: 18

Results for COC(=O)[C@@H]1C(c2c(OC)cc(OC)cc2OC)=NO[C@H]1C(=O)OC ?
Measles CPE: 20

What do the screens show for `CCCCCCNC(=O)C(C#N)c1nc2ccccc2nc1N1CCCC1` (stereo not given)?
Smad3 FoxH1 inh: 13; Measles CPE: 4; MT1-MMP txn act: 1.1

What do the screens show for `CC(=O)C1=C(O)C(=O)N(Cc2ccco2)C1c1ccccc1` (stereo not given)?
Smad3 FoxH1 inh: 12; Measles CPE: 34*; MT1-MMP txn act: 1

Results for COCCn1c(Cc2ccccc2)nnc1SCc1ccc([N+](=O)[O-])cc1 ?
Measles CPE: 2

Results for CCS(=O)(=O)c1ccc2oc(SCC(=O)NC3CCCC(C)C3C)nc2c1 (stereo not given) ?
Smad3 FoxH1 inh: 6; Measles CPE: 19*

How did CCCCSc1ccc2nc(-c3ccc(C#N)cc3)cn2c1 do in these assays?
Measles CPE: 43*

What do the screens show for `NC(Cc1ccccc1)(C(=O)O)C(=O)O`?
Smad3 FoxH1 inh: 3

What do the screens show for `O=C(COC(=O)CCCNC(=O)c1ccc(Cl)cc1)NCc1ccccc1Cl`?
Measles CPE: 3

How did Cc1cccc(C(=O)N/N=C/c2ccc3c(c2)OCO3)n1 do in these assays?
Measles CPE: 3

How did COc1ccccc1NC(=O)COC(=O)C1CCN(/C=C/C(=O)C(F)(F)F)CC1 do in these assays?
Measles CPE: 6

How did CC(=O)O[C@@H]1CC[C@]2(C)C(=C[C@H]([C@@H]3C=C4C[C@@H](OC(C)=O)CC[C@]4(C)C4=C3[C@@H]3C[C@@H]5O[C@@]6(CC[C@H](C)CO6)[C@@H](C)[C@@H]5[C@@]3(C)CC4)C3=C2CC[C@@]2(C)[C@@H]4[C@@H](C)[C@]5(CC[C@H](C)CO5)O[C@@H]4C[C@H]32)C1 do in these assays?
Smad3 FoxH1 inh: -3

Results for O=C(NCc1ccco1)C(c1ccccc1)N(CC1CCCO1)C(=O)Cn1nnc2ccccc21 (stereo not given) ?
Smad3 FoxH1 inh: -3; Measles CPE: 2; MT1-MMP txn act: 1.1

What do the screens show for `Cc1cc(C(C)(C)C)cc(S(=O)(=O)Nc2ccc(O)c(C(=O)O)c2)c1C`?
Smad3 FoxH1 inh: -1; Measles CPE: 36*; MT1-MMP txn act: 1.1

What do the screens show for `CC(NS(C)(=O)=O)C(c1cccs1)N1CCN(Cc2ccccc2)CC1` (stereo not given)?
Smad3 FoxH1 inh: -6; Measles CPE: 31*; MT1-MMP txn act: 1.1

What do the screens show for `O=S1(=O)N[C@H]2CC[C@H]3NS(=O)(=O)N[C@H]4CC[C@@H](N1)N4S(=O)(=O)N23`?
Smad3 FoxH1 inh: 24

Results for CC1Cc2ccccc2N1C(=O)CSc1nnc(Cn2nnc3ccccc32)n1C (stereo not given) ?
Smad3 FoxH1 inh: -2; Measles CPE: 36*; MT1-MMP txn act: 1.1

How did COc1ccc(S(=O)(=O)Cc2ccc(C(=O)NCc3ccc(F)cc3)o2)cc1 do in these assays?
Smad3 FoxH1 inh: -3; Measles CPE: 32*; MT1-MMP txn act: 1

What do the screens show for `COc1ccc2c(c1)N(CC[C@H]1CCCCN1C)c1ccccc1S2`?
Smad3 FoxH1 inh: 7

Results for O=C(O)C1CCCN1C(=O)Nc1ccccc1 (stereo not given) ?
Smad3 FoxH1 inh: -27; Measles CPE: 4; MT1-MMP txn act: 1.2

How did N#CCCN1CCN(S(=O)(=O)c2ccc(S(=O)(=O)N3CCOCC3)cc2)CC1 do in these assays?
Smad3 FoxH1 inh: 4; Measles CPE: 28*; MT1-MMP txn act: 1.1

How did CCc1cc(C(=O)OC)c(NC(=O)C2CC(=O)NN2Cc2ccccc2)s1 (stereo not given) do in these assays?
Measles CPE: 23*

What do the screens show for `COc1ccc(-n2c(NC(=O)c3ccco3)c(C#N)c3nc4ccccc4nc32)cc1`?
Measles CPE: 27; MT1-MMP txn act: 0.9

What do the screens show for `CCOC(=O)N1CCN(CC(O)COC(CC)c2ccccc2)CC1` (stereo not given)?
Smad3 FoxH1 inh: -2; Measles CPE: 47*; MT1-MMP txn act: 1.2

How did Cc1nn(Cc2ccc(C(=O)Nc3ccc(Br)c4cccnc34)o2)c(C)c1Br do in these assays?
Smad3 FoxH1 inh: 1; MT1-MMP txn act: 1.3

How did COc1ccccc1N/C(=N/S(=O)(=O)c1ccc(C)cc1)c1ccc(Cl)cc1 do in these assays?
Measles CPE: 14

What do the screens show for `COc1ccc(C(=O)Nn2c(SCC(=O)c3ccc(Cl)cc3)nc3ccccc3c2=O)cc1`?
Smad3 FoxH1 inh: -1; Measles CPE: 84*; MT1-MMP txn act: 0.8

Results for C=C(C)c1cccc(C(C)(C)NC(=O)Nc2ccccc2OCC)c1 ?
Measles CPE: 32

How did N#CC1=C(N)OC2=C(C(=O)CC(c3ccccc3)C2)C1c1cccnc1 (stereo not given) do in these assays?
Measles CPE: 9

What do the screens show for `Cc1cc(CN2CCCCC2)c(O)c(CN2CCCCC2)c1`?
Smad3 FoxH1 inh: 25

How did COC(=O)COC(=O)c1ccc(-n2nnnc2SC)cc1 do in these assays?
Smad3 FoxH1 inh: -2; Measles CPE: 54*; MT1-MMP txn act: 1.1

What do the screens show for `O=C(O)c1ccc(Cc2ccccc2C(=O)O)cc1`?
Smad3 FoxH1 inh: 7

What do the screens show for `COc1cc(CNc2ccc(C(=O)O)cc2)cc(Br)c1OCC(=O)NC(C)(C)C`?
Measles CPE: 35*

How did CCn1ncc(Br)c1C(=O)Nc1ccc(C(=O)OC(C)C)cc1 do in these assays?
Smad3 FoxH1 inh: -15; Measles CPE: 38*; MT1-MMP txn act: 1

How did COC(=O)c1ccccc1NC(=O)CSCC(=O)Nc1ccc(F)cc1 do in these assays?
Measles CPE: 3

Results for O=c1c2cccnc2[nH]c(=S)n1CCCN1CCN(c2ccc(F)cc2)CC1 ?
Smad3 FoxH1 inh: 8; Measles CPE: 16; MT1-MMP txn act: 1.1

What do the screens show for `CCCS(=O)(=O)n1nc(-c2ccc(OC)cc2)cc1N`?
Smad3 FoxH1 inh: -4; Measles CPE: 27*

Results for O=C(N[C@@H](Cc1ccccc1)C(=O)O)c1ccccc1 ?
MT1-MMP txn act: 1.1

How did CC(C)(C)NC(=O)c1nc2nc(-c3ccccc3)cc(C(F)(F)F)n2n1 do in these assays?
Measles CPE: 30

Results for CCN(CC)c1ncnc2c1ncn2Cc1c(Cl)cccc1Cl ?
Smad3 FoxH1 inh: 11; Measles CPE: 3; MT1-MMP txn act: 1.1

How did O=C(O)c1cc(N=Cc2ccccc2O)cc(C(=O)O)c1 do in these assays?
Smad3 FoxH1 inh: -15

How did CC(=O)Nc1ccc(S(=O)(=O)N2CCCCC2c2cccnc2)cc1 (stereo not given) do in these assays?
Smad3 FoxH1 inh: 14; Measles CPE: 29*; MT1-MMP txn act: 1.1

What do the screens show for `O=C(Cc1ccc(Br)cc1)OCC(=O)c1ccc2c(c1)OCCO2`?
Smad3 FoxH1 inh: 4; Measles CPE: 2; MT1-MMP txn act: 1.2

How did O=C1C2C(c3ccccc3)C=CC(c3ccccc3)C2C(=O)N1C1CCCCC1 (stereo not given) do in these assays?
Smad3 FoxH1 inh: 7; Measles CPE: 9; MT1-MMP txn act: 1

Results for COC(=O)c1ccc(C)c(NC(=O)c2c(-c3ccccc3)noc2C)c1 ?
Smad3 FoxH1 inh: -5; Measles CPE: 16; MT1-MMP txn act: 1.2

What do the screens show for `O=C(CCNc1cc(Cl)cc(Cl)c1)c1cccs1`?
Measles CPE: 45*

What do the screens show for `COc1ccc(Nc2nc3ccccc3n3nnnc23)cc1`?
Smad3 FoxH1 inh: 19; Measles CPE: 11; MT1-MMP txn act: 1

What do the screens show for `COCCCNC(=O)CN(c1ccc(OC)cc1)S(=O)(=O)c1ccc(NC(C)=O)cc1`?
Measles CPE: 53*

Bioassay records from PubChem BioAssay.
